Experimental data reported in PubChem BioAssay (Tox21).
Records with an inconclusive call do not appear. The source made the active and inactive calls. Calls follow the shape of the dose curve; as a rule, active = well fitted cell-killing curve with a large enough effect in the repeat runs; inconclusive = weak or mixed curves; inactive = flat fitted curve, though single readings scatter.

Assay: qHTS RealTime-Glo MT Cell Viability Assay in HepG2 cells - 24 hour (AID 1224867); also: nearly all actives have a fitted effect of over 50% in size
Details: RealTime-Glo luminescence; series mostly up to 76.8 µM; activity change, negative = cytotoxicity: at the top concentration
From the text: U.S. Tox21 Program National Center for Advancing Translational Sciences [NCATS] NIH Chemical Genomics Center [NCGC] U.S. Environmental Protection Agency [EPA] National Institutes of Environmental Health Sciences [NIEHS] National Toxicology Program [NTP] U.S. Food and Drug Administration [FDA] Tox21 Assay Overview: Measure of cell viability is critical in the cell-base assay. Analysis of cell viability is necessary for the characterization of cell responses to cytotoxic drugs and environmental stress. A RealTime-Glo MT Cell Viability Assay to monitor cell viability in real time of continues cell culture during 40 hours of compound treatment was used to screen Tox21 10K library compounds in HepG2 cells. The RealTime-Glo MT Cell Viability Assay is a nonlytic, homogeneous, bioluminescent method to measure cell viability in real time using a simple, plate-based method. The assay involves adding NanoLuc luciferase and a cell-permeant prosubstrate to cells in culture. Viable cells reduce the proprietary prosubstrate to generate a substrate for NanoLuc luciferase. This substrate diffuses from cells into the surrounding culture medium, where it is rapidly used by the NanoLuc Enzyme to produce a luminescent signal. The signal correlates with the number of viable cells, making the assay well suited for cytotoxicity studies.
Tox21 Assay Protocol Summary: The mixture of HepG2 cell suspension and reagents were dispensed at 600cells/6 ul/well in 1536-well tissue culture treated black solid bottom plates using a Multidrop dispenser. After the assay plates were incubated at a 37 C/5% CO2 incubator for 5 hours, 23 nL of compounds dissolved in DMSO, positive and negative controls was transferred to the assay plate by a pintool work station. The plates were incubated at 37 C for 40 hours. The luminescence intensity were measured at 0h, 8h, 16h, 24h, 32h and 40h time points using ViewLux plate reader during compound treatment.
% is scaled to controls: 0 for no effect and ±100 for the full control effect.

| SMILES | activity change, negative = cytotoxicity |
| --- | --- |
| CNC(=O)C(c1ccccc1)c1ccccc1 | 0.89% (inactive) |
| N#CCCOCCOCCC#N | 2.46% (inactive) |
| CN[C@@H]1[C@@H](O)[C@@H](O[C@@H]2[C@H](O)[C@H](O[C@H]3OC(CN)=CC[C@H]3N)[C@@H](N)C[C@H]2N)OCC1(C)O (stereo not given in full) | -0.106% [at 35.3 µM] (inactive) |
| CCS(=O)(=O)CCn1c([N+](=O)[O-])cnc1C | 1.38% [at 35.3 µM] (inactive) |
| CCOC(=O)OCC/C(SC(=O)OCC)=C(\C)N(C=O)Cc1cnc(C)nc1N | 2.94% [at 35.3 µM] (inactive) |
| SCCSCCS | 1.18% (inactive) |
| O=C(O)Cc1cccc(-c2cc(CCCCCCc3ccc(O[C@H]4O[C@H](CO)[C@@H](O)[C@H](O)[C@@H]4O)c(-c4cccc(CC(=O)O)c4)c3)ccc2O[C@H]2O[C@H](CO)[C@@H](O)[C@H](O)[C@@H]2O)c1 | 2.07% [at 0.29 µM] (inactive) |
| CCCCCCCCCCCCC1CO1 (stereo not given) | -0.681% (inactive) |
| O=C(Oc1ccccc1C(=O)O)c1ccccc1O | 5.9% [at 35.3 µM] (inactive) |
| CO/N=C(/C(=O)N[C@@H]1C(=O)N2C(C(=O)O)=C(Cn3nnc(C)n3)CS[C@H]12)c1csc(N)n1 | 4.53% [at 35.3 µM] (inactive) |
| CCCCCCCCCCC | 0.272% (inactive) |
| CN(C)CCCNCCC#N | 0.229% (inactive) |
| COc1cc2c3cc1Oc1cc(ccc1O)C[C@@H]1c4c(cc(OC)c(O)c4Oc4ccc(cc4)C[C@@H]3N(C)CC2)CC[N+]1(C)C | 2.99% [at 35.3 µM] (inactive) |
| Cc1ccccc1OCC1CO1 (stereo not given) | 1.89% (inactive) |
| CCCCCC1CCCC(=O)O1 (stereo not given) | 2.34% (inactive) |
| CCCCOC(=O)[C@@H](C)Oc1ccc(Oc2ccc(C(F)(F)F)cn2)cc1 | -14.9% (inactive) |
| OC[C@@H](O)[C@H](O)[C@@H](O)[C@@H](O)CO | 1.17% (inactive) |
| C[C@H](CCC(=O)O)[C@H]1CC[C@H]2[C@@H]3[C@H](O)C[C@@H]4C[C@H](O)CC[C@]4(C)[C@H]3C[C@H](O)[C@]12C | 2.39% [at 35.3 µM] (inactive) |
| CCOC(=O)C(=O)c1csc(NC=O)n1 | -0.0664% [at 35.3 µM] (inactive) |
| O=C(/C=C/c1ccccc1)NCCO | -1.06% [at 35.3 µM] (inactive) |

| SMILES | activity change, negative = cytotoxicity |
| --- | --- |
| Oc1ccccc1Cc1ccccc1O | -13.1% (inactive) |
| Cc1cccc(C(=O)O)c1[N+](=O)[O-] | 1.34% (inactive) |
| CC1(N)CCC(C(C)(C)N)CC1 (stereo not given) | -1.09% (inactive) |
| Cn1c(=O)c2c(ncn2CC2OCCO2)n(C)c1=O | -0.297% [at 35.3 µM] (inactive) |
| CCCCCCCCCCCCCC(=O)OC | 0.472% (inactive) |
| Cc1nc2ccccc2c(=O)o1 | -0.201% (inactive) |
| CC(C)CCC(=O)CCC(C)C | 0.0403% (inactive) |
| CC(C)CCCC(C)CC=O (stereo not given) | 0.414% (inactive) |
| O=CN1CCOCC1 | 0.826% (inactive) |
| CC(=O)Nc1ccc(C)cc1 | 0.112% (inactive) |
| O=C(O)/C=C/c1ccccc1 | 3.35% (inactive) |
| COCCOCCOCCOC | 0.166% (inactive) |
| CC(C)COC(=O)/C=C/c1ccccc1 | -2.77% (inactive) |
| CC(=O)N(CC(O)CO)c1c(I)c(C(=O)NCC(O)CO)c(I)c(C(=O)NCC(O)CO)c1I (stereo not given) | 0.138% [at 35.3 µM] (inactive) |
| O=C(CN1CCN(Cc2ccc3c(c2)OCO3)CC1)N1c2ccccc2Sc2ccccc21 | -8.69% [at 35.3 µM] (inactive) |
| C[N+](C)(C)CC(O)CCl (stereo not given) | -0.0255% (inactive) |
| Nc1c(NC/C=C\COc2cc(CN3CCCCC3)ccn2)c(=O)c1=O | 1.59% [at 15.8 µM] (inactive) |
| CCCCC(CC)COC(=O)c1ccccc1 (stereo not given) | 0.123% (inactive) |
| CCNC(=O)/C=C/c1cccc(Br)c1 | 0.793% [at 35.3 µM] (inactive) |
| CC(=O)OC(C(=O)c1ccccc1)c1ccccc1 (stereo not given) | 0.153% (inactive) |
